High-throughput results from PubChem.
DT40 TDP1 CPT: qHTS for Inhibitors of human tyrosyl-DNA phosphodiesterase 1 (TDP1): qHTS in cells in presence of CPT. Potency, µM (highest dose often 46.2 µM), without a hit: top-dose activity change, negative = growth inhibition, usual class: inhibitors. actives 12% (n = 420,000). chicken DT40 Tdp1-/-;hTDP1 cells + 20 nM CPT, ATP luminescence, 48 h; note: % is set by controls: 0 for no effect and ±100 for the full control effect; nearly all actives have a fitted effect of over 55% in size
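Chicken DT40 Tdp1-/- cells stably complemented with human TDP1 were seeded at 400 cells/well in medium containing 20 nM camptothecin, exposed to pin-transferred compounds, and grown at 37 °C for at least 48 hr. Viability was read as ATP luminescence.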
HT1080NT lethal: qHTS for induction of synthetic lethality in tumor cells producing 2HG: qHTS for the HT-1080-NT fibrosarcoma cell line; HT-1080-NT fibrosarcoma viability, CellTiter-Glo ATP luminescence, 48 h; AID 686970, 2013; actives 1.6% (n = 360,000); Potency, µM (series often up to 46.1 µM), without a hit: at the highest dose activity, negative = less viability, usual class: cytotoxic;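 note: NT is the 2HG producing partner of a matched IDH1 knockdown line; 0% = DMSO-treated cells and -100% = media-only wells without cells; nearly all actives have a fitted effect of over 55% in size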
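Fibrosarcoma NT cells, 750 per well in 5% FBS RPMI, were exposed to compound for 48 hours. Viability: CellTiter-Glo luminescence.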
HepG2 tox: qHTS for Inhibitors of TGF-b: Cytotox Counterscreen. HepG2 CAGA-GFP viability, ATP luminescence, 18 h. Potency, µM (top dose mostly 46.1 µM), inactives show at the highest dose activity change, negative = cytotoxicity, most hits filed as cytotoxic. actives 0.76% (n = 410,000). AID 588856, 2011
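CellTiter-Glo luminescence gave cytotoxicity after 18 hours at 37 degrees C. The cells were HepG2 CAGA-GFP in 1% FBS DMEM, stimulated with 500 pg/mL TGF-beta after compound addition. %Activity was normalised to no-cell wells (complete cell-killing) and DMSO (no toxicity), and curves were fitted and classified.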
DT40 TDP1 no CPT: qHTS for Inhibitors of human tyrosyl-DNA phosphodiesterase 1 (TDP1): qHTS in cells in absence of CPT. Potency, µM (doses to about 46.2 µM), inactives show top-dose activity change, negative = growth inhibition, usual class: inhibitors. DT40 Tdp1-/- hTDP1 cells, no CPT, ATP luminescence, 48 h. actives 15% (n = 420,000); note: % is set by controls: 0 for no effect and ±100 for the full control effect; nearly all actives have a fitted effect of over 55% in size
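Readout: luminescence from CellTiter-Glo after 30 min in the dark at RT. Cells: DT40 Tdp1-/- with stable hTDP1, 400/well. Exposure: compounds alone, ≥48 hr, 37 °C.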
TGFb inhibitor: qHTS for Inhibitors of TGF-b | actives 1.2% (n = 410,000) | HepG2 CAGA-GFP TGF-b/SMAD3 reporter, GFP fluorescence, 18 h; TGF-beta stimulated, 500 pg/mL final | Potency, µM (highest dose often 46.1 µM), for inactives: top-dose activity, negative = inhibition, actives largely listed as inhibitors; note: % is set by controls: 0 for no effect and ±100 for the full control effect; nearly all actives have a fitted effect of over 65% in size
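Read-out: total well GFP (ex488/em500-530) summed from mean per-cell fluorescence. Cells: HEPG2 CAGA-GFP, 1% FBS DMEM, 18 h at 37 degrees C with 500 pg/mL final TGF-beta. Unstimulated wells served as the full-inhibition control; stimulated DMSO wells = 0%.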
HT1080 IDH1KD tx: qHTS for induction of synthetic lethality in tumor cells producing 2HG: qHTS for the HT-1080-IDH1KD cell line; HT-1080 IDH1 knockdown viability, ATP luminescence, 48 h; Potency, µM (doses to about 46.1 µM), for the others: top-dose activity, negative = toxicity, actives largely listed as cytotoxic; actives 2% (n = 360,000); AID 686971, 2013;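 note: 0% = DMSO wells and -100% = cell-free medium wells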
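In this qHTS, HT-1080 cells depleted of IDH1 are exposed for 48 h at 37 °C to compound titrations. Toxicity is scored from CellTiter-Glo luminescence, with DMSO as full viability and medium alone as none.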
The depositor's hits bear a star; ? = inconclusive; . = no result shown. An excerpt weighted towards active compounds, which were near 17% of everything screened. Calls come from the whole dose curve; as a rule, active = well fitted curve in the direction sought with a large enough effect; inconclusive = small, poorly fitted or top-dose-only effect, or another doubt; inactive = no such curve, though single readings can be large; an effect the other way counts as inactive or inconclusive. Potency is the fitted concentration of half-maximal effect.

SMILES | DT40 TDP1 CPT | HT1080NT lethal | HepG2 tox | DT40 TDP1 no CPT | TGFb inhibitor | HT1080 IDH1KD tx
N#CCC(=O)N/N=C/c1cc(-c2ccccc2)n(-c2ccc(Cl)cc2)c1-c1ccccc1 | ? | ? | 11% | ? | ? | 21µM*
CC(C)CSCC1OC(n2cnc3c(N)nccc32)C(O)C1O (configuration not stated) | ? | -3% | -34% | 21µM* | -30% | -11%
Cc1cc(-c2ccc(C)c(S(=O)(=O)NCC3CCN(Cc4cccc(F)c4)CC3)c2)on1 | ? | -28% | -26% | ? | ? | ?
CC[n+]1c(-c2ccccc2)csc1Nc1c(C)n(C)n(-c2ccccc2)c1=O | ? | -1% | -7% | -39% | -10% | 1%
CCCn1cc(S(=O)(=O)c2ccc(OC)cc2)c(=O)c2cc(OCC)ccc21 | 3% | 19% | 0% | 6% | 13% | 6%
COc1ccc(C(=O)C[n+]2cc(-c3ccc(OC)cc3)n3c2CCCC3)cc1 | 9.2µM* | -20% | -10% | 6.5µM* | -1% | ?
Oc1cc(NCc2ccc(F)cc2)cc2cccnc12 | . | . | 11µM* | . | ? | .
Cc1snc(S(=O)(=O)/C(C#N)=N/Nc2cccc(C(F)(F)F)c2)c1C#N | 16µM* | 1% | -26% | ? | -22% | -17%
CN1c2ccccc2-c2nc3ccccc3n2C1c1ccccn1 (configuration not stated) | 16µM* | -1% | -16% | 16µM* | -16% | -4%
Cc1cc(C(=O)NNC(=S)NC(C)c2ccccc2)c2ccccc2n1 (configuration not stated) | ? | -13% | -23% | ? | 0% | -8%
O=C1CC(c2ccc(Cl)cc2)N=C(NC(=O)c2ccccc2)N1 (configuration not stated) | -22% | . | -3% | -16% | -1% | .
O=C(NC1CC2CCCC(C1)N2C(=O)Nc1ccccc1F)C1CC1 (configuration not stated) | -29% | 28% | 1% | ? | -14% | 17%
O=C(Nc1ccc(F)cc1)N(Cc1ccco1)Cc1cc2cc3c(cc2[nH]c1=O)OCO3 | ? | -18% | -13% | 23µM* | 9% | -5%
FC(F)(F)c1cc(Cl)c2nc(-c3ccccc3)c(Cc3cccc(Cl)c3)n2c1 | ? | 13% | . | ? | . | 1%
COc1ccc(NC(=O)c2nnn(-c3ccc(C(C)C)cc3)c2C)c(OC)c1 | 0% | . | -7% | ? | 15% | .
CC(C)COc1ccc(C(=O)Nc2cccc(-c3nc4ccccc4[nH]3)c2)cc1 | 18µM* | . | -39% | 21µM* | ? | .
O=C(N/N=C/c1cccc(O)c1)c1cc(-c2ccc3c(c2)OCO3)n[nH]1 | 21µM* | ? | -29% | 21µM* | -5% | ?
CCOC(=O)C1(CCOC)CCN(Cc2cnc(-c3cccc(C)c3)nc2)CC1 | ? | -11% | -30% | 16µM* | -2% | -10%
CC(C)(C)OC(=O)N/N=C/c1cccn1-c1ccc([N+](=O)[O-])cc1 | 10% | -26% | 5% | -11% | -1% | 7%
CCN(CC)CCCN(Cc1cc2cc3c(cc2[nH]c1=O)OCO3)C(=S)NC | 20% | 22% | 9% | -1% | 1% | 10%
CC1CCC(NC(=O)CCS(=O)(=O)c2ccc3c(c2)NC(=O)CS3)CC1 (configuration not stated) | -15% | 0% | 1% | 10% | 4% | 20%
O=C(NCc1ccccc1)C1Nc2ccc(OC(F)(F)F)cc2C2C=CCC12 (configuration not stated) | 23µM* | 4% | -4% | ? | ? | 7%
